An excerpt weighted towards active compounds, which were near 0.85% of everything screened.
LANA DNA inh: blocks KSHV LANA C-terminal domain binding to DNA; inhibition, % at 9 µM; MBP-C-LANA/FAM-LBS DNA binding, fluorescence polarization; 0.078% of 340,000 active; AID 504423;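 active = highest replicate inhibition at or above 60% at 9 µM, even if other replicates fall short; inactive = all replicates below 60% inhibition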;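 note: 0% = neutral control wells and 100% = 4 µM acridine orange control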
eLon inh: E. coli protease La inhibition. inhibition, % at 7.94 µM. P0A9M0. purified E. coli Lon protease, fluorescence polarization. 0.42% of 360,000 active; in the data active = inhibition above about 13%, passing the limit was not always enough;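 note: 0% = enzyme with probe and DMSO and 100% = no enzyme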
ZTA counter: ZTA (EBV) inhibition in EBNA-1 counter-screen. P03206. ZTA-DNA binding, fluorescence polarization. inhibition, % at 11 µM. 0.15% of 320,000 active. AID 2234; in the data active = inhibition above about 33%
Target sequence (P03206 whole entry, looked up): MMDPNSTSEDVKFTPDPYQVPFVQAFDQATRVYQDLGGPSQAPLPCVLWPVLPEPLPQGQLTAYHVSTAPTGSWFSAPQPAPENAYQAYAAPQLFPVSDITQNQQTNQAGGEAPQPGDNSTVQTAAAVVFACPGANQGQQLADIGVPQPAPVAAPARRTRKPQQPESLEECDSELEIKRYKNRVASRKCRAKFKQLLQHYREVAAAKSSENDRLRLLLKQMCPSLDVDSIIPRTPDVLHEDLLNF
EBNA-1 inhibitor: blocks EBNA-1 binding to DNA; EBNA-1 DNA binding, fluorescence polarization; inhibition, % at 14.8 µM; 0.34% of 300,000 active; in the data active = inhibition above about 28%
Keap1 Nrf2 FP: disrupts human Keap1 binding to Nrf2 peptide | AID 504523 | Q14145 | Keap1 Kelch-Nrf2 peptide fluorescence polarization, 1536-well | 0.15% of 340,000 active | inhibition, % at 9.4 µM; in the data active = inhibition above about 12%; inconclusive = no clear call, values can overlap the other calls; inactive = below about 7.3%;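 note: human Keap1 Kelch domain with fluorescein labeled Nrf2 9mer peptide probe; 0% = neutral control wells and 100% = peptide positive control; higher means more block of Keap1 binding to Nrf2 peptide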
eLon confirm: confirmation of E. coli Lon protease inhibitors; shares compounds with eLon inh; purified E. coli Lon, fluorescence polarization; inhibition, % at 7.94 µM; 31% of 1,400 active; in the data active = inhibition above about 16%;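 note: 0% = enzyme with probe and DMSO and 100% = no enzyme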
* = called active by the depositor; ? = inconclusive; . = not tested or not shown; + = active, no number.

SMILES	LANA DNA inh	eLon inh	ZTA counter	EBNA-1 inhibitor	Keap1 Nrf2 FP	eLon confirm
Cc1cc(C(=O)CSc2nnc(-c3ccncc3)n2-c2ccccc2)c(C)n1C	1	19*	-2	-5	-5	-73
Cc1cccc(NC(=O)CN2C(=O)N/C(=C/c3ccc(C)o3)C2=O)c1	1	-7	4	-1	1	.
CC1(C)C2CCC(CN=C(N)CSS(=O)(=O)O)C1C2 (centres undefined)	.	7	.	.	.	.
Nc1ccc2c(c1)-c1ccccc1S(=O)(=O)N2	9	17*	-10	-8	-2	-13
Cc1ccc2nc(-c3ccc(NC(=O)COC(=O)c4ccc([N+](=O)[O-])o4)cc3)sc2c1	-1	9	7	-1	-4	.
C[C@H](NC(=O)[C@@H]1CSC2c3ccccc3C(=O)N21)C(=O)NCCc1ccc(F)cc1 (some centres undefined)	0	23*	6	-1	-9	-3
CCOC(=O)C1(C)C(=O)CC2c3nc4ccccc4cc3CN2C1=O (centres undefined)	.	-4	.	.	.	.
O=C(CSc1nc2ccccc2o1)c1ccccc1	-1	53*	5	3	5	24*
COc1ccc2[nH]c3c(c2c1)CCN1C(=O)C(CC(=O)NCc2cccc(C(F)(F)F)c2)C[C@H](C(=O)N2CCCCC2)[C@@]31CCc1ccccc1 (some centres undefined)	1	4	.	.	-2	.
CCN1CCN(c2nc3ccccn3c(=O)c2C=O)CC1	2	20*	2	-8	-4	-3
Cc1cc(C)cc(C(=O)Nc2ccncc2)c1	0	19*	-14	-26	-4	-5
O=C1C=C(c2ccc3c(c2)OCCO3)C[C@@H](c2ccc(F)cc2)C1	-3	0	-4	.	0	.
O=C1c2cccc3c([N+](=O)[O-])ccc(c23)C(=O)N1c1nccs1	-1	13	-1	7	-1	.
O=C(OCC(=O)N1CCc2ccccc21)c1ccc([N+](=O)[O-])o1	2	3	.	.	-8	.
O=C1C(N2CCOCC2)=Cc2cccc3cccc1c23	.	186*	.	.	.	195*
CC(C)(C)OC(=O)n1cc(CCO)c2ccccc21	1	14	2	.	-1	.
O=C1c2ccc3c4c(ccc(c24)C(=O)N1CCCCO)C(=O)N(CCCCO)C3=O	-2	50*	.	.	3	50*
C/C(=C\c1ccccc1)C(=O)Nc1ccc(S(=O)(=O)Nc2ncccn2)cc1	0	22*	-7	7	3	-18
N#Cc1cccc(NC(=O)CSc2ccc3c4c(cccc24)C(=O)c2ccccc2-3)c1	3	22*	-5	-4	2	94*
CCCCCC(=C/c1ccccc1)/C=N/Nc1ccc(S(=O)(=O)N2CCOCC2)cc1[N+](=O)[O-]	-2	6	.	.	0	.
CCn1c(CCC(=O)N(C)CC(=O)Nc2cccc(F)c2)nc2cc(S(=O)(=O)N(C)C)ccc21	3	15*	9	0	-5	5
Cc1cc[n+](-c2[nH]c(=O)sc2/C=N/N=C(\[O-])c2ccncc2)cc1C	1	3	-15	-17	2	.
Cc1ccc(/C=C2/SC(=S)N(C3CCCCC3)C2=O)o1	1	-26	-20	-16	-1	.
COc1ccc(CCNC(=O)CCNC(=O)c2ccco2)cc1OC	0	22*	3	-3	-1	-4
O=C(c1ccccc1)c1ccc(C(=O)N2CCN(c3ccccc3Cl)CC2)cc1	-3	18*	1	.	6	5
SMILES	LANA DNA inh	eLon inh	ZTA counter	EBNA-1 inhibitor	Keap1 Nrf2 FP	eLon confirm
C[C@@H]1CN([C@@H](C)CO)C(=O)c2cc(Br)cnc2O[C@H]1CN(C)Cc1cccnc1	.	-4	.	.	.	.
CCCCCc1c(-c2ccccc2OC)ncn1CCc1ccccc1OC	.	-15	.	.	.	.
COc1cc2[nH]c(C(=O)N3CCc4ccccc43)cc2c(OC)c1OC	0	-1	8	-2	-6	.
Cc1ccc(C2=NN(C(=O)CCCC(=O)O)C(c3ccco3)C2)cc1 (centres undefined)	0	19*	0	-8	0	-4
CCCc1cc(=O)oc2c(CN3CCCC3)c(O)c(Cl)cc12	4	22*	-6	-8	3	-13
O=Cc1c(N2CCN(CCO)CC2)nc2ccccn2c1=O	8	41*	5	0	1	-5
CCOC(=O)c1c(NC(=O)Cn2nc(C(=O)O)c3ccccc3c2=O)sc(C)c1C	-1	-4	-2	9	-2	.
Fc1ccc(CN2CC[C@H]3C=CCc4cccc(c43)C2)cc1	2	30*	-9	.	-5	-9
Cc1cc(C)c([N+](=O)[O-])cc1-c1ccc(/C=N/c2c(-c3ccco3)nc3ccccn23)o1	1	31*	3	-2	1	-26
CCOC(=O)N1CCN(C(=O)C(=O)c2cn(CC(=O)N3CCCCCC3)c3ccccc23)CC1	1	20*	6	7	1	2
Clc1ccccc1C1=CC(c2ccco2)n2ncnc2N1 (centres undefined)	13	31*	-6	7	2	-4
N#Cc1ccc(Oc2cccc3cccnc23)c([N+](=O)[O-])c1	2	101*	3	0	1	13
Cc1cccnc1C(NC(=O)C1CCN(Cc2ccc(Oc3ccccc3)cc2)CC1)c1ccccc1 (centres undefined)	.	-16	.	.	.	.
Cc1ccc(S(=O)(=O)N2CCN(C(=O)CSC(=S)N3CCCC3)CC2)c(C)c1	0	-2	-25	.	1	.
O=C(CSc1ncnc2c1oc1ccccc12)Nc1nccs1	0	-5	-5	-1	0	.
O=C(c1ccccc1NS(=O)(=O)c1cccs1)N1CCCC1	0	20*	-14	0	-8	-5
O=C1c2cccc3c([N+](=O)[O-])ccc(c23)C(=O)N1c1ccccn1	1	27*	-3	2	-2	20*
O=C(CCl)N1c2ccccc2Oc2ccc3ccccc3c21	6	+	.	.	-2	24*
C/C=C/C=C/C(=O)N1CC2(CC(c3cccc(NC(=O)/C=C/C)c3)=NO2)C[C@@H]1C(N)=O (some centres undefined)	0	13	-6	5	-12	.
Cc1ccc(Cn2ncc(Cl)c(Cl)c2=O)cc1	1	5	2	-4	-5	.
CN1CCCc2cc3c(C(F)(F)F)cc(=O)oc3nc21	-21	27*	-1	-6	?	103*
COc1ccc(C(NC(=O)C2CCN(Cc3ccc(Oc4ccccc4)cc3)CC2)c2ccccc2C)cn1 (centres undefined)	.	15*	.	.	.	-7
